# Results taken from article PMC11006913.
# Where a chain is given by its changes, count along the chain named.
# Key:
# Test in all cases: PBM; 200 nM protein, PBS
# Settings in all cases: dsDNA, one strand shown
# [1] = biological target: T1, SIX6 (Homo sapiens, UniProt O95475 114-200, T165G)
# T1 sequence: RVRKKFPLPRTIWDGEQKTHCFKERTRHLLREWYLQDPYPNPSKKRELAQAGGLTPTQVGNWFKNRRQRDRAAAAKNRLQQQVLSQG
# [2] = biological target: HESX1 (Homo sapiens, UniProt Q9UBX0 95-180)
# [3] = biological target: HOXA2 (Homo sapiens, UniProt O43364 129-215, R185T)
# [4] = biological target: HOXD13 (Homo sapiens, UniProt P35453 263-343, T313R)
# [5] = biological target: HOXA2 (Homo sapiens, UniProt O43364 129-215, R185K)
# [6] = biological target: HOXD13 (Homo sapiens, UniProt P35453 263-343)
# [7] = biological target: HOXD13 (Homo sapiens, UniProt P35453 263-343, T313A)
# [8] = biological target: HOXA2 (Homo sapiens, UniProt O43364 129-215, Y150S)
# [9] = biological target: HOXA2 (Homo sapiens, UniProt O43364 129-215)
# [10] = biological target: T2, SIX6 (Homo sapiens, UniProt O95475 114-200, T165A)
# T2 sequence: T1 sequence with G52A
# [11] = biological target: HOXB9 (Homo sapiens, UniProt P17482 171-250)
# [12] = biological target: HOXB9 (Homo sapiens, UniProt P17482 171-250, R186Q)
# [13] = biological target: MSX2 (Homo sapiens, UniProt P35548 130-214)
# [14] = biological target: MSX2 (Homo sapiens, UniProt P35548 130-214, F161Y)
# [15] = biological target: ALX3 (Homo sapiens, UniProt O95076 139-225, N203Q)
# [16] = biological target: ALX3 (Homo sapiens, UniProt O95076 139-225)
# [17] = biological target: ALX3 (Homo sapiens, UniProt O95076 139-225, L168Q)
# [18] = biological target: ALX3 (Homo sapiens, UniProt O95076 139-225, L168V)
# [19] = biological target: ALX3 (Homo sapiens, UniProt O95076 139-225, N203S)
# [20] = biological target: T3, NKX2-6 (Homo sapiens, UniProt A6NCS4 118-204, R150C)
# T3 sequence: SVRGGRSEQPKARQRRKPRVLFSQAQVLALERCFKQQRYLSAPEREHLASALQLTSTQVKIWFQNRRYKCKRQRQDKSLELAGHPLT
# [21] = biological target: PROP1 (Homo sapiens, UniProt O75360 56-141)
# [22] = biological target: PROP1 (Homo sapiens, UniProt O75360 56-141, R99H)
# [23] = biological target: PROP1 (Homo sapiens, UniProt O75360 56-141, F88S)
# PROP1 (Homo sapiens, UniProt O75360 56-141, F88S), sequence (O75360 56-141 F88S): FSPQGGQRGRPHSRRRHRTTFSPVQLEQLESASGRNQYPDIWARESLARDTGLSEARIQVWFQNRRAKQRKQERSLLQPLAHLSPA
# HOXA2 (Homo sapiens, UniProt O43364 129-215), sequence (O43364 129-215): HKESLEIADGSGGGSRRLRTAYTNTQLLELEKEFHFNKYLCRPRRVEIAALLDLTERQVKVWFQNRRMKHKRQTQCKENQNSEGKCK
# HOXA2 (Homo sapiens, UniProt O43364 129-215, Y150S), sequence (O43364 129-215 Y150S): as the sequence (O43364 129-215) above, with Y22S counted along it
# HESX1, sequence (Q9UBX0 95-180): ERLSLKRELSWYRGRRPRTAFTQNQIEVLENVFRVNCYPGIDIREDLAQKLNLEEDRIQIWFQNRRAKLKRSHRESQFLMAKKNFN
# HOXA2 (Homo sapiens, UniProt O43364 129-215, R185T), sequence (O43364 129-215 R185T): as the sequence (O43364 129-215) above, with R57T counted along it
# HOXA2 (Homo sapiens, UniProt O43364 129-215, R185K), sequence (O43364 129-215 R185K): as the sequence (O43364 129-215) above, with R57K counted along it
# ALX3 (Homo sapiens, UniProt O95076 139-225, L168Q), sequence (O95076 139-225 L168Q): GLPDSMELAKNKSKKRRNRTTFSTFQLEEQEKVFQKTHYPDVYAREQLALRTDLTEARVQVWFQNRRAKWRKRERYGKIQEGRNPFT
# HOXB9 (Homo sapiens, UniProt P17482 171-250), sequence (P17482 171-250): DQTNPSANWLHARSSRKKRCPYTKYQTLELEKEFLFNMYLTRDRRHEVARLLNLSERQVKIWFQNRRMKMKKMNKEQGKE
# ALX3 (Homo sapiens, UniProt O95076 139-225, N203Q), sequence (O95076 139-225 N203Q): as the sequence (O95076 139-225 L168Q) above, with Q30L, N65Q counted along it
# HOXD13 (Homo sapiens, UniProt P35453 263-343), sequence (P35453 263-343): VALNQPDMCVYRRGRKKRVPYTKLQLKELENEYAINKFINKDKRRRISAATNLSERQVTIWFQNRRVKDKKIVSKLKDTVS
# MSX2 (Homo sapiens, UniProt P35548 130-214, F161Y), sequence (P35548 130-214 F161Y): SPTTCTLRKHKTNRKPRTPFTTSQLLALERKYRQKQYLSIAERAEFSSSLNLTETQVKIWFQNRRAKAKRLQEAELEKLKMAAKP
# ALX3 (Homo sapiens, UniProt O95076 139-225, L168V), sequence (O95076 139-225 L168V): as the sequence (O95076 139-225 L168Q) above, with Q30V counted along it
# PROP1 (Homo sapiens, UniProt O75360 56-141, R99H), sequence (O75360 56-141 R99H): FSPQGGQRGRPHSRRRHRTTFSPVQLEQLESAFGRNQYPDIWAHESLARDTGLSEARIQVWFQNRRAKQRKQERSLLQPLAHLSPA
# ALX3 (Homo sapiens, UniProt O95076 139-225), sequence (O95076 139-225): as the sequence (O95076 139-225 L168Q) above, with Q30L counted along it
# HOXB9 (Homo sapiens, UniProt P17482 171-250, R186Q), sequence (P17482 171-250 R186Q): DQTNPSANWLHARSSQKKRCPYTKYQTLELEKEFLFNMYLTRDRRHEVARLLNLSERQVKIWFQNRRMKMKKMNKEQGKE
# MSX2 (Homo sapiens, UniProt P35548 130-214), sequence (P35548 130-214): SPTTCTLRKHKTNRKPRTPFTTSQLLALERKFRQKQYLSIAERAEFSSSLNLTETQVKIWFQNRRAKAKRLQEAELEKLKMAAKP
# HOXD13 (Homo sapiens, UniProt P35453 263-343, T313R), sequence (P35453 263-343 T313R): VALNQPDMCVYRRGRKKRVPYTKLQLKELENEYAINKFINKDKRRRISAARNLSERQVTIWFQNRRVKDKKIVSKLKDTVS
# ALX3 (Homo sapiens, UniProt O95076 139-225, N203S), sequence (O95076 139-225 N203S): as the sequence (O95076 139-225 L168Q) above, with Q30L, N65S counted along it
# PROP1 (Homo sapiens, UniProt O75360 56-141), sequence (O75360 56-141): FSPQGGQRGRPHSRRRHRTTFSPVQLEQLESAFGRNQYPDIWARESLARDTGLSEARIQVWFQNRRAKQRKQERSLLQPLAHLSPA
# HOXD13 (Homo sapiens, UniProt P35453 263-343, T313A), sequence (P35453 263-343 T313A): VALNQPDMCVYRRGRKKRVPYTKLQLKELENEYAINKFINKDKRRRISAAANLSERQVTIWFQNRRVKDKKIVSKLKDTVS
sequence,measurement,setting,value
GACACCTC,binding signal,[1],"10.4 upbm affinity estimate (log intensity, higher = more binding, comparable within an allelic series)"
ATAACTGC,binding signal,[2],"7.57 upbm affinity estimate (log intensity, higher = more binding, comparable within an allelic series)"
AGGTGTAA,binding signal,[1],"10.5 upbm affinity estimate (log intensity, higher = more binding, comparable within an allelic series)"
AATTTATG,binding signal,[3],"10.1 upbm affinity estimate (log intensity, higher = more binding, comparable within an allelic series)"
same,binding signal,[4],"10.7 upbm affinity estimate (log intensity, higher = more binding, comparable within an allelic series)"
same,binding signal,[5],"11.9 upbm affinity estimate (log intensity, higher = more binding, comparable within an allelic series)"
same,binding signal,[6],"11.6 upbm affinity estimate (log intensity, higher = more binding, comparable within an allelic series)"
same,binding signal,[7],"11.5 upbm affinity estimate (log intensity, higher = more binding, comparable within an allelic series)"
same,binding signal,[8],"10.9 upbm affinity estimate (log intensity, higher = more binding, comparable within an allelic series)"
same,binding signal,[9],"10.1 upbm affinity estimate (log intensity, higher = more binding, comparable within an allelic series)"
GGTGACAC,binding signal,[1],"10.4 upbm affinity estimate (log intensity, higher = more binding, comparable within an allelic series)"
same,binding signal,[10],"10.4 upbm affinity estimate (log intensity, higher = more binding, comparable within an allelic series)"
AGTGACAC,binding signal,[1],"10.6 upbm affinity estimate (log intensity, higher = more binding, comparable within an allelic series)"
same,binding signal,[10],"10.5 upbm affinity estimate (log intensity, higher = more binding, comparable within an allelic series)"
GGTGTAAC,binding signal,[1],"10.4 upbm affinity estimate (log intensity, higher = more binding, comparable within an allelic series)"
same,binding signal,[10],"10.4 upbm affinity estimate (log intensity, higher = more binding, comparable within an allelic series)"
GACACCCA,binding signal,[1],"10.5 upbm affinity estimate (log intensity, higher = more binding, comparable within an allelic series)"
ATCAATAG,binding signal,[3],"9.12 upbm affinity estimate (log intensity, higher = more binding, comparable within an allelic series)"
same,binding signal,[11],"10.1 upbm affinity estimate (log intensity, higher = more binding, comparable within an allelic series)"
same,binding signal,[12],"10.1 upbm affinity estimate (log intensity, higher = more binding, comparable within an allelic series)"
same,binding signal,[9],"9.47 upbm affinity estimate (log intensity, higher = more binding, comparable within an allelic series)"
ACACCACC,binding signal,[1],"10.3 upbm affinity estimate (log intensity, higher = more binding, comparable within an allelic series)"
AAGTGTCA,binding signal,[1],"10.5 upbm affinity estimate (log intensity, higher = more binding, comparable within an allelic series)"
same,binding signal,[10],"10.5 upbm affinity estimate (log intensity, higher = more binding, comparable within an allelic series)"
same,binding signal,[13],"10.6 upbm affinity estimate (log intensity, higher = more binding, comparable within an allelic series)"
same,binding signal,[14],"10.5 upbm affinity estimate (log intensity, higher = more binding, comparable within an allelic series)"
GACACCTA,binding signal,[1],"10.6 upbm affinity estimate (log intensity, higher = more binding, comparable within an allelic series)"
same,binding signal,[10],"10.5 upbm affinity estimate (log intensity, higher = more binding, comparable within an allelic series)"
CCCCCCCA,binding signal,[3],"7.25 upbm affinity estimate (log intensity, higher = more binding, comparable within an allelic series)"
same,binding signal,[15],"7.7 upbm affinity estimate (log intensity, higher = more binding, comparable within an allelic series)"
same,binding signal,[5],"9.99 upbm affinity estimate (log intensity, higher = more binding, comparable within an allelic series)"
same,binding signal,[16],"7.68 upbm affinity estimate (log intensity, higher = more binding, comparable within an allelic series)"
same,binding signal,[17],"7.68 upbm affinity estimate (log intensity, higher = more binding, comparable within an allelic series)"
same,binding signal,[18],"7.64 upbm affinity estimate (log intensity, higher = more binding, comparable within an allelic series)"
same,binding signal,[8],"10.2 upbm affinity estimate (log intensity, higher = more binding, comparable within an allelic series)"
same,binding signal,[19],"7.67 upbm affinity estimate (log intensity, higher = more binding, comparable within an allelic series)"
same,binding signal,[9],"7.37 upbm affinity estimate (log intensity, higher = more binding, comparable within an allelic series)"
CCGACACC,binding signal,[1],"10.4 upbm affinity estimate (log intensity, higher = more binding, comparable within an allelic series)"
same,binding signal,[10],"10.3 upbm affinity estimate (log intensity, higher = more binding, comparable within an allelic series)"
TAACTTGA,binding signal,[2],"7.21 upbm affinity estimate (log intensity, higher = more binding, comparable within an allelic series)"
GAGAATGA,binding signal,[2],"7.23 upbm affinity estimate (log intensity, higher = more binding, comparable within an allelic series)"
GCATAAAC,binding signal,[2],"7.44 upbm affinity estimate (log intensity, higher = more binding, comparable within an allelic series)"
CCCCCACG,binding signal,[3],"6.91 upbm affinity estimate (log intensity, higher = more binding, comparable within an allelic series)"
same,binding signal,[20],"9.26 upbm affinity estimate (log intensity, higher = more binding, comparable within an allelic series)"
same,binding signal,[5],"9.95 upbm affinity estimate (log intensity, higher = more binding, comparable within an allelic series)"
same,binding signal,[21],"6.48 upbm affinity estimate (log intensity, higher = more binding, comparable within an allelic series)"
same,binding signal,[22],"6.59 upbm affinity estimate (log intensity, higher = more binding, comparable within an allelic series)"
same,binding signal,[23],"6.32 upbm affinity estimate (log intensity, higher = more binding, comparable within an allelic series)"
same,binding signal,[8],"10.4 upbm affinity estimate (log intensity, higher = more binding, comparable within an allelic series)"
same,binding signal,[9],"6.93 upbm affinity estimate (log intensity, higher = more binding, comparable within an allelic series)"
